An excerpt weighted towards active compounds, which were near 2.8% of everything screened.
WRN helicase inh – qHTS for Inhibitors of WRN Helicase | Bifunctional 3'-5' exonuclease/ATP-dependent helicase WRN (Homo sapiens), Q14191 | WRN helicase unwinding, fluorescent forked duplex, kinetic | 0.46% of 360,000 active | Potency, µM (doses to about 114 µM), without a hit: at the top dose activity change, negative = inhibition, usual class: inhibitors; further: potency means the concentration at half of the fitted maximal effect; on the % scale 0 is the no-effect control and ±100 the full control effect; nearly all actives have a fitted effect of over 55% in size
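Fluorescence dequenching readout, ex 525 nm/em 598 nm, kinetic mode: forked duplex DNA (100 nM final) with adjacent fluorophore and quencher unwound by WRN (20 nM final) with 2 mM ATP. Compound preincubation 15 min, room temperature.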
Pol kappa inh-1 – qHTS for Inhibitors of Polymerase Kappa; 0.53% of 400,000 active; AID 588579, 2011; purified Pol kappa, fluorescent DNA synthesis assay, 10 min; DNA polymerase kappa (Homo sapiens), Q9UBT6; Potency, µM (titrated, usually from 107 µM), for inactives: top-dose activity, negative = inhibition, hits mostly inhibitors; further: potency means the concentration at half of the fitted maximal effect; on the % scale 0 is the no-effect control and ±100 the full control effect
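50 nM final substrate added after 15 min RT preincubation of 10 nM Pol kappa with compound; fluorescence read at 0 and 10 min.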
Pol beta inh – qHTS Assay for Inhibitors of DNA Polymerase Beta | AID 485314, 2010 | Potency, µM (highest dose often 114 µM), for inactives: top-dose activity change, negative = inhibition, hits mostly inhibitors | P06746 | Pol beta primer extension/strand displacement, fluorescence kinetic | 1.3% of 340,000 active; further: potency means the concentration at half of the fitted maximal effect; on the % scale 0 is the no-effect control and ±100 the full control effect
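Preincubation: enzyme (10 nM) with compound, 15 min, RT. Reaction: substrate added to 50 nM final. Reads: 0 and 10 min. Analysis: normalized, Hill fit.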
Pol eta inh-1 – qHTS for Inhibitors of Polymerase Eta | DNA polymerase eta (Homo sapiens), Q9Y253 | Potency, µM (titrated, usually from 114 µM), inactives show at the highest dose activity change, negative = inhibition, most hits filed as inhibitors | recombinant Pol eta, fluorescent DNA replication assay | 1.2% of 390,000 active; further: potency means the concentration at half of the fitted maximal effect; on the % scale 0 is the no-effect control and ±100 the full control effect
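Fluorescent replication assay: 50 nM final substrate added after a 15 min room-temperature compound preincubation with 10 nM enzyme. Signal taken at 0 min and again at 10 min.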
PI5P4K alpha inh – qHTS for Inhibitors of phosphatidylinositol 5-phosphate 4-kinase (PI5P4K); max response, %; 1.2% of 330,000 active; AID 652105, 2013; PI5P4Kalpha enzyme, ADP-Glo luminescence, 60 min; hits give low values; Phosphatidylinositol 5-phosphate 4-kinase type-2 alpha (Homo sapiens), P48426; active means max response of -50% or lower; inconclusive means between -30% and -50%; inactive means -30% or higher; further: value at the top dose of about 77 µM; on the % scale 0 is the no-effect control and ±100 the full control effect
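ADP-Glo luminescence end-point read after a 60 min room-temperature kinase reaction of PI5P4Kalpha plus substrate, initiated with ATP at 5 microM final. Buffer: 0.038 M HEPES pH 7.4, EGTA, 0.1% CHAPS, 5% DMSO.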
Pol iota inh – qHTS for Inhibitors of Polymerase Iota. DNA polymerase iota (Homo sapiens), Q9UNA4. Pol iota fluorescent replication assay, 10 min. Potency, µM (top dose mostly 115 µM), inactives show at the highest dose activity, negative = inhibition, actives largely listed as inhibitors. 1% of 390,000 active. AID 588590, 2011; further: potency means the concentration at half of the fitted maximal effect
Target sequence (Q9UNA4 whole entry, looked up): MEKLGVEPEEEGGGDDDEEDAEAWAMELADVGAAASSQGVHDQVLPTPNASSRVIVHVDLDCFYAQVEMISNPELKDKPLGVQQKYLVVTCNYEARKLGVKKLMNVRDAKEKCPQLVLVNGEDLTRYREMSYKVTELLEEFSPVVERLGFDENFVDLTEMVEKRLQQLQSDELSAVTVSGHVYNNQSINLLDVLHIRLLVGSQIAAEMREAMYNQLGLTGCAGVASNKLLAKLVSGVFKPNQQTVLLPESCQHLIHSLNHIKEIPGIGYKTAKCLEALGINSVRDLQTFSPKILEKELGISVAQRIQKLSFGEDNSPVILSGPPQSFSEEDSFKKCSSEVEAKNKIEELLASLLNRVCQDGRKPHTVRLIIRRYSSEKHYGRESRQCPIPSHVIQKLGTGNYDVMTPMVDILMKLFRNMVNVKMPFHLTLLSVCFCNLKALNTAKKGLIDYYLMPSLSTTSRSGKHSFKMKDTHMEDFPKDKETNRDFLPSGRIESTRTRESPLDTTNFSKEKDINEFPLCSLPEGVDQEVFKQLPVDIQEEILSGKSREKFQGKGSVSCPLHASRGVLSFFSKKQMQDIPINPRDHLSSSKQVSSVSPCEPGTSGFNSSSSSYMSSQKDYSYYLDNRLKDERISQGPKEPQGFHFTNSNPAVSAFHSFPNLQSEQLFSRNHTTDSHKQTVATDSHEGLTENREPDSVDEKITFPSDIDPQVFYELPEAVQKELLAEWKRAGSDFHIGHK
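Pol iota at 10 nM preincubated 15 min with compounds at room temperature; reaction started with fluorescent substrate, 50 nM final. Fluorescence read kinetically at 0 and 10 min; buffer-only wells as negative control.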
Pol kappa inh-2 – qHTS for Inhibitors of Polymerase Kappa: Confirmatory Assay for Cherry-picked Compounds; shares compounds with Pol eta inh-1; 76% of 920 active; AID 720501, 2013; Potency, µM, most hits filed as inhibitors; purified Pol-kappa, fluorescent strand-displacement substrate; further: potency means the concentration at half of the fitted maximal effect
Pol eta inh-2 – qHTS for Inhibitors of Polymerase Eta: Confirmatory Assay for Cherry-picked Compounds; shares compounds with Pol eta inh-1; Pol eta primer extension, TAMRA/BHQ fluorescence, 10 min; Potency, µM, actives largely listed as inhibitors; 64% of 2,600 active; AID 720502, 2013; further: potency means the concentration at half of the fitted maximal effect
An asterisk follows results filed as active; ? = inconclusive; . = not tested or not shown; [ ] = dose if it differs, or a comment. Unless noted, the call rests on the fitted dose curve; in most records, active means well fitted curve in the direction sought with a large enough effect; inconclusive means small, poorly fitted or top-dose-only effect, or another doubt; inactive means no such curve, though single readings can be large; an effect the other way counts as inactive or inconclusive.

SMILES	WRN helicase inh	Pol kappa inh-1	Pol beta inh	Pol eta inh-1	PI5P4K alpha inh	Pol iota inh	Pol eta inh-2	others
CCOc1ccc(C(=O)c2cn(CC(=O)Nc3ccc(F)c(F)c3)c3cc4c(cc3c2=O)OCCO4)cc1	.	-13.2%	3.9%	-13.8%	.	10.1%	.
Cc1csc(NC(=O)/C=C/c2ccc3c(c2)OCO3)n1	-0.9%	1.7%	13.6%	-5.6%	4.9	6.3%	.
COc1cccc(NC(=O)N2CCC(CN3CCOCC3)CC2)c1	.	-0.3%	-13.2%	-11.5%	.	-1.6%	.
CC(C)(O)CCCC(C)(O)c1ccc(C(=O)O)cc1O (stereo not given)	-7.0%[11.6 µM]	?	39.8µM*	10µM*	3.7	35.5µM*	60.1*
Cc1ccc(/C=C/C(=O)NCc2ccc(S(N)(=O)=O)cc2)o1	?	-13.6%	-28.4%	?	?	?	.
Cc1ccccc1-c1nc(-c2ccccn2)no1	7.6%	-5.0%	-0.7%	-9.8%	-25.8	-8.2%	.
Cc1ccc(/C=C2/SC(=S)N(c3ccc(S(=O)(=O)Nc4nccs4)cc3)C2=O)cc1	?	?	?	39.8µM*	-68.1*	17.8µM*	75.7*
Cc1ccc(-n2c(O)c(C=Nc3ccccc3-c3n[nH]c(=S)[nH]c3=O)c3ccccc3c2=O)cc1C	79.4µM*	?	?	31.6µM*	-80.6*	?	?
Cc1ccc(OCC(=O)Nc2ccc(C(=O)OCc3cc(=O)n4c(C)csc4n3)cc2)cc1	.	-3.1%[60.1 µM]	15.3%	-21.0%	.	-12.3%	.
Fc1cccc(Cc2c(-c3ccccc3)nc3ccc(Cl)cn23)c1	-13.0%	.	.	.	-1.5	.	.
COc1cccc(-c2coc3c(C)c4oc(=O)c(CCC(=O)O)c(C)c4cc23)c1	?	-37.6%	?	50.1µM*	0.5	?	47.8*
O=C(CSc1nc2scc(-c3ccco3)c2c(=O)n1-c1ccccc1)N1CCOCC1	-2.7%	-13.0%	15.9%	-10.0%	.	-1.9%[58.9 µM]	.
CCCCCCCCCCCCCCCCCCN(CCCCCCCCCCCCCCCCCC)c1ccc(C=O)cc1	.	-6.3%	.	.	.	8.6%	.
Cc1nnc(SCC(=O)NCc2ccco2)[nH]c1=O	-24.2%[57.1 µM]	?	0.3%	31.6µM*	.	?	30.1*
Cc1noc(-c2ccc(NC(C)c3ccccc3)c([N+](=O)[O-])c2)n1 (stereo not given)	.	-7.2%	3.8%	-9.0%	.	2.0%	.
Cc1cccc(NC(=O)CCc2nnc3ccc(NCc4ccco4)nn23)n1	-7.0%[11.6 µM]	1.2%	?	25.1µM*	-21.1	36.0%	75.7*
Cc1cc(C(=O)Nc2ccccc2)c2ccccc2n1	-2.0%	-5.5%	29.0%	-13.2%	2.2	36.0%	.
C/C=C\C=C/C(=O)Nc1cccc(C2=NOC3(C2)C[C@@H](C(N)=O)N(C(=O)C2(C)CC2)C3)c1 (stereo not given in full)	-9.0%[11.6 µM]	-13.3%	29.1%	?	?	44.7µM*	67.5*
O=C(Nc1ccc2[nH]c(=O)[nH]c2c1)c1ccc([N+](=O)[O-])o1	-8.2%[11.6 µM]	-13.2%	.	56.2µM*	-24.7	?	?	Pol kappa inh-2=?
CCC(Sc1nc2n[nH]c(C)c2c(=N)n1-c1ccc(Br)cc1)C(=O)N(CC)CC (stereo not given)	.	-6.7%[60.1 µM]	-2.2%	-5.4%	.	-17.2%	.
O=C(O)c1ccc(-c2nc(-c3cccc(C(F)(F)F)c3)cs2)cc1	-7.0%	-2.9%	8.4%	-10.0%	-17.7	32.8%	.
CCn1c(SCC(=O)N/N=C/c2ccc(C)o2)nnc1-c1ccc(C)cc1	-1.5%	-0.1%	34.3%	-21.0%	4.8	2.7%	.
Cc1onc(-c2ccccc2Cl)c1C(=O)NCc1ccco1	-22.2%[57.1 µM]	?	28.2µM*	44.7µM*	.	?	?
CN(C)c1ccc(/C=C\C=C/c2ccnc3ccccc23)cc1	.	?	.	.	.	-22.2%	.
Cc1cccc(Nc2ccccc2C(=O)OCC(=O)NCc2ccco2)c1C	-19.0%[57.1 µM]	-9.2%	1.0%	79.4µM*	.	?	?
SMILES	WRN helicase inh	Pol kappa inh-1	Pol beta inh	Pol eta inh-1	PI5P4K alpha inh	Pol iota inh	Pol eta inh-2	others
CC1=NN(c2ccc(C)cc2)C(=O)/C1=C/c1ccc(-c2cc([N+](=O)[O-])ccc2O)o1	?	79.4µM*	7.08µM*	20µM*	-94.1*	20µM*	?	Pol kappa inh-2=16.8*
Cc1nn(-c2ccccc2)c(OC(=O)c2cccc(Br)c2)c1S(=O)(=O)c1ccccc1	.	14.2%	8.9%	-10.3%	.	-2.0%	.
Cc1cccc(Oc2ccccc2NS(=O)(=O)c2ccc(CCC(=O)O)cc2)c1	-3.3%[11.6 µM]	-44.4%	.	20µM*	-14.0	?	84.9*	Pol kappa inh-2=18.9*
O=C(OCc1cc(=O)n2ccsc2n1)c1ccccc1NCCO	-11.4%[11.6 µM]	?	.	22.4µM*	?	20µM*	?
Cc1cc(C)nc(NC(=O)/C=C/c2ccccc2Cl)n1	-9.3%	-1.8%	0.8%	-16.9%	5.4	22.7%	.
CCN(CC)CCNC(=O)c1c(C)oc2ncnc(N3CCOCC3)c12	.	-2.3%	-0.8%	15.9%	.	-16.5%	.

Screening results deposited in PubChem by National Center for Advancing Translational Sciences (NCATS).
